# SARS PLP yeast – blocks SARS-CoV papain-like protease in a yeast assay; S. cerevisiae expressing SARS-CoV PLpro, growth rescue; Potency, µM (highest dose often 32.9 µM), for the others: top-dose activity, positive = growth rescue, hits mostly activators; 330,000 compounds, 0.19% hits; calls by dose curve; further: 0% is about no effect; nearly all actives have a fitted effect of over 55% in size
# Sm TGR block – S. mansoni TGR enzyme inhibition. Potency, µM (series often up to 114 µM), for the others: top-dose activity change, negative = inhibition, hits mostly inhibitors. purified TGR, DTNB reduction, TNB absorbance 405 nm. 360,000 compounds, 3% hits. AID 485364; active means well fitted inhibition curve with a large enough effect; inconclusive means small, poorly fitted or top-dose-only effect; inactive means no such curve, though single readings can be large or run the other way; further: on the % scale 0 is the no-effect control and ±100 the full control effect; nearly all actives have a fitted effect of over 60% in size
#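 First, TGR (20 nM dispensed) and NADPH were mixed with compound. Second, a 15 min room-temperature incubation followed. Third, further NADPH and then DTNB were added to start the reaction. Finally, TNB absorbance was monitored kinetically.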
# The depositor's hits bear a star; ? = inconclusive; . = not tested or not shown. Sampled rows, rich in hits. Any-hit rate of the full collection: about 3%. Potency means the concentration at half of the fitted maximal effect.
SMILES,SARS PLP yeast,Sm TGR block
CC(C)c1nc(N2CCN(C(=O)c3ccco3)CC2)c(C#N)c2c1COC(C)(C)C2,-2%,-13%
COc1ccc(NS(=O)(=O)c2cnc(N)nc2)cc1Cl,.,-14%
Cc1cc(C(=O)O)ccc1N=Cc1c(O)ccc2ccccc12,-6%,50µM*
COc1cc(/C=C/C(=O)OCC(=O)Nc2ccc([N+](=O)[O-])cc2)ccc1O,-1%,-9%
CN(C)CCNc1oc(COc2ccc(-c3ccccc3)cc2)nc1C#N,-10%,45µM*
Oc1ccc(NCc2cccc(OCc3ccccc3)c2)cc1,-1%,13µM*
Cc1ccc(CSc2nc3ccc(NC(=O)CC(C)C)cc3s2)cc1,.,2%
COc1ccc(NC(=O)CSc2nc3nc(C)c(Cc4ccccc4)c(C)n3n2)cc1OC,.,-1%
Cc1cc2oc(C(=O)Nc3sc4c(c3C(=O)NCc3ccco3)CCC4)cc(=O)c2cc1C,.,-15%
CCOc1ccc(NC(=O)c2sc3nc4n(c(=O)c3c2C)CCCC4)cc1,.,32µM*
CCCCCC(=O)Nc1cccc(C2=NOC3(C2)C[C@H](C(N)=O)N(C(=O)CC#N)C3)c1 (some centres undefined),-5%,0%
CCOc1ccc(-c2cc(C(=O)Oc3ccc(C#N)cc3)no2)cc1,.,-1%
CCOc1ccc(N2C(=O)/C(=C/c3ccco3)N(C)C2=S)cc1,3%,50µM*
CCC(C(=O)Nc1nnc(-c2ccco2)s1)c1ccccc1 (centres undefined),-3%,32µM*
CCOC(=O)CN(Cc1ccccc1)C(C(=O)NC1CCCCC1)c1ccccc1 (centres undefined),.,-6%
CC(/C=N\NC(=O)CN1CCN(Cc2ccccc2)CC1)=C\c1ccco1,5%,-21%
Cc1ccc(C(=O)NC(=S)NNC(=O)c2ccc([N+](=O)[O-])cc2)cc1,-7%,1%
CCC(C)(C)NC(=O)Cn1c(=O)ccc2cc(S(=O)(=O)N3CCC(C)CC3)ccc21,.,-16%
CC(=O)OCCNc1cc(SC(C)C)c2nonc2c1[N+](=O)[O-],2%,-23%
O=C(/C=C/c1ccccc1)CC(O)(c1ccccc1)C(F)(F)C(F)F (centres undefined),-22%,25µM*
CCOc1ccc(NC(=S)NC(=O)/C=C/c2ccco2)cc1,7%,22µM*
CNc1ccc(Br)cc(C(=O)/C=C/c2ccc3c(c2)OCO3)c1=O,-11%,2.8µM*
COc1cc(NC(=O)CC2C(=O)N(c3cccc(C)c3)C(=O)N2Cc2cccs2)cc(OC)c1 (centres undefined),.,-32%
CC(C)OCCCn1c(=O)c2ccccc2n2c(-c3ccc(F)c(F)c3)nnc12,.,3%
O=C(CSc1nc2cccnc2n1Cc1ccccc1)N1CCCC1,-2%,3%
SMILES,SARS PLP yeast,Sm TGR block
C=CCn1c2ccccc2c(=O)c2cc(C#CC[C@@H](C)O)ccc21,4%,50µM*
COC(=O)c1ccc(NC(=O)C2CCN(c3ncnc4c3nc3n4CCCCC3)CC2)cc1,.,0%
COc1ccc(-n2nc3c(c2NC(=O)c2cc4ccccc4o2)CS(=O)(=O)C3)cc1,13%,50µM*
Cc1c(C(=O)Nc2ccc(C(C)C)cc2)sc2nc[nH]c(=O)c12,.,-3%
c1ccc(N2CC3CCc4ccccc4C3=N2)cc1 (centres undefined),0%,45µM*
Cc1ccc(Nc2nc(N)nc(CN3CCCCCC3)n2)c(C)c1,1%,?
COc1ccc(NC(=O)C(C)n2nc(-c3cc(C)ccc3C)c3c(c2=O)CCCC3)cc1 (centres undefined),.,4%
COc1ccc(S(=O)(=O)N2CCC(c3nc4ccccc4[nH]3)CC2)cc1,1%,-8%
Cc1ccc(-c2c(C)n3c4c(=O)n(C)c(=O)n(C)c4nc3n2-c2cccc(O)c2)cc1,.,-11%
CCc1nn2c(=O)cc(COC(=O)c3cccc(NC(=O)COc4ccccc4)c3)nc2s1,.,2%
COc1ccc2sc(N(Cc3cccnc3)C(=O)c3ccc4c(c3)OCCO4)nc2c1,.,-1%
COCCNC(=S)N/N=C(\C)c1ccc(C)c([N+](=O)[O-])c1,?,-25%
CC(C)=NNc1nc2c(c(=O)n(C)c(=O)n2C)n1C,2%,-1%
COc1ccc(N2C(=O)CC(n3cnc4ccccc43)C2=O)cc1 (centres undefined),11%,-22%
CNc1oc(-c2ccccc2F)nc1S(=O)(=O)c1ccc(C)cc1,-6%,14µM*
CSc1nc(O)c(C(c2ccccc2)c2c(O)nc(SC)[nH]c2=O)c(=O)[nH]1,-1%,7.9µM*
Cc1ccc(N2C(=O)CC(Sc3ccccc3C(=O)O)C2=O)c([N+](=O)[O-])c1 (centres undefined),-5%,.
O=C(CCc1ccccc1)NC(c1cccs1)c1cc(Cl)c2cccnc2c1O (centres undefined),12%,-5%
CCOC(=O)C1CCN(C(c2ccccc2)c2c(O)cc(C)n(Cc3ccco3)c2=O)CC1 (centres undefined),.,8.9µM*
CSc1ncc(CN2CCCC(C(=O)Nc3ccc(-c4ccco4)cc3)C2)cn1 (centres undefined),-3%,18µM*
CN(CC(=O)Nc1cccc(Cl)c1)S(=O)(=O)c1ccc2[nH]c3c(c2c1)CCCC3,.,-2%
Cc1ccc2c(C)c(C(=O)N3CCC(c4nc5ccccc5s4)CC3)oc2c1C,.,13%
O=C(CCc1nnc(-c2ccc3c(c2)OCO3)o1)NC(c1ccccn1)C(F)(F)F (centres undefined),0%,5%
CCOc1ccc2nc(N3C(=O)C(O)=C(C(=O)c4ccco4)C3c3ccco3)sc2c1 (centres undefined),-1%,-33%
COc1cccc(CN2CCNC(=O)C2CC(=O)NCC2CCOCC2)c1 (centres undefined),1%,35µM*
SMILES,SARS PLP yeast,Sm TGR block
COc1ccc(C(=O)NC(=S)NCc2ccco2)cc1OC,-9%,?
Cc1ccc(N(CC(=O)NCC2CCCO2)C(=O)CCC(=O)Nc2ccccn2)cc1 (centres undefined),1%,-2%
COc1ccc(C)cc1C(=O)CCC(=O)Nc1ccccc1N1CCOCC1,-18%,22µM*
COCCCNC(=O)/C=C/c1ccc(Cl)cc1Cl,4%,11%
Cc1cc(C)cc(NC(=O)CSc2nnc(COc3ccccc3Cl)o2)c1,.,11%
CCOc1ccc(CCNC(=O)CSc2nnnn2-c2ccccc2Cl)cc1OCC,.,-1%
CCOCCCN(Cc1ccco1)S(=O)(=O)c1cc2c(cc1C)NC(=O)CO2,.,0%
CCOC(=O)C(C(=O)OCC)c1cc(Br)c2noc3c2c1C(=O)c1ccccc1-3,-17%,0.63µM*
CCC(=O)Oc1c(Sc2ccc(Cl)cc2)c(C)nn1C(C)(C)C,.,-9%
COc1ccc(Cl)cc1NC(=O)C(C)n1c(=O)cc(C(F)(F)F)c2c(C)nn(C)c21 (centres undefined),.,-9%
O=C1NC(=O)/C(=C\c2ccc(Sc3ccc(Cl)cc3)o2)N1,-12%,50µM*
COc1ccccc1CN1COc2ccc3c(C)cc(=O)oc3c2C1,.,16%
O=C(CCc1ccccc1)NN1C(=O)C2C3C=CC(O3)C2C1=O (centres undefined),1%,.
CN(C)S(=O)(=O)c1cc(NC(=O)CN2CCc3ccccc32)ccc1Cl,-1%,45µM*
O=C(NC(Cc1ccccc1)C(=O)NCc1ccccn1)c1ccco1 (centres undefined),-5%,?
Cn1c(SCC(=O)NCc2ccco2)nnc1-c1ccccc1,-12%,?
Oc1ccc(O)c(Cc2nc3ccccc3[nH]2)c1,-1%,6.3µM*
Cc1ccc(-n2c3c(cc(C(=O)NCc4ccco4)c2=O)C(=O)CC(C)(C)C3)cc1,-4%,22µM*

# Screening results as filed in PubChem BioAssay.
